Results on 48 molecules are retold here after PubChem BioAssay AID1851 (National Center for Advancing Translational Sciences (NCATS), 2009).

A word on the AC50: it is the concentration at which the activity in the assay is half-maximal.

Where “and” joins values, the source holds several entries; their conditions need not be identical. Identical values can stand only once. The campaign covered roughly 16,000 compounds. About 4,000 (25%) were called active. About 26% were inconclusive and are not listed. These entries were drawn from the full list. A number with no mark means an inactive call. Calls come from the whole dose curve; as a rule, active = well fitted curve in the direction sought with a large enough effect; inconclusive = small, poorly fitted or top-dose-only effect, or effect the other way; inactive = no such curve, though single readings can be large or run the other way.
% is set by controls: 0 for no effect and ±100 for the full control effect.

Cytochrome P450 2C9 (Homo sapiens), sequence (P11712 whole entry, looked up): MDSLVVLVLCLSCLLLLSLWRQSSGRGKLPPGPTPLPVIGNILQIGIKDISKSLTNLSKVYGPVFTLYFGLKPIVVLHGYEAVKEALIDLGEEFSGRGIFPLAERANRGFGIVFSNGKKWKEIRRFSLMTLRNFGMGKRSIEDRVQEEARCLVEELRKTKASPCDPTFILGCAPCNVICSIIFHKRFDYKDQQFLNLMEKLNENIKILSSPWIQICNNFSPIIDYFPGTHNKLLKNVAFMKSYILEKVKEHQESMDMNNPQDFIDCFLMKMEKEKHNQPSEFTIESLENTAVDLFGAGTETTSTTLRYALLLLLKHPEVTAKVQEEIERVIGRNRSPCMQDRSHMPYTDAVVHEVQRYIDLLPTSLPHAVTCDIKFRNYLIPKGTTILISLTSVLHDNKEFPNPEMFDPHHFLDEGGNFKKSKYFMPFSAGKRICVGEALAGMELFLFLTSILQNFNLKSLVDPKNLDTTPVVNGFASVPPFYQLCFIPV

The assay addresses Cytochrome P450 2C9 (Homo sapiens) (UniProt P11712). The assay is described as follows: Cytochrome panel assay with activity outcomes. The note with it: recombinant CYP, pro-luciferin dealkylation, luminescence, p450-cyp2c9; series mostly up to 57.1 µM; activity, negative = inhibition: at the top concentration.
On to `C[C@H](O/N=C1/[C@H]2O[C@@H]2[C@@H](O)[C@H]2[C@H]1CCn1c(=O)n(-c3ccccc3)c(=O)n12)c1cn([C@H](CO)Cc2ccccc2)nn1`, for which the activity, negative = inhibition was -5.06% [at 11.4 µM] and -0.376% [at 11.4 µM]. Turning to `Cc1cnc(CNc2ncncc2-c2ccccc2Cl)cn1`, the activity, negative = inhibition is 28.2% [at 2.29 µM]. Same read-out and setting: then `O=[N+]([O-])c1ccccc1N=Nc1c(O)[nH]c2ccc(S(=O)(=O)O)cc12`, with -11% [at 11.4 µM]. As to `CCOc1ccc(N2CC(C(=O)NCc3cccc(C)c3)CC2=O)cc1` (stereo not drawn), the AC50 is 12.6 µM (active). The same measure, in the same setting: then `COc1ccc(OCCn2c(C)c(/C=N/n3cnnc3)c3ccccc32)cc1`, with 0.316 µM (active). On to `NCC(=O)Nc1ccccc1`, for which the “activity, negative = inhibition” value was 17% [at 11.4 µM].

On to `Cc1nn(S(=O)(=O)c2cccs2)c(C)c1Sc1ccc([N+](=O)[O-])cc1`, for which the AC50 is 4.47 µM (active).

With `COc1ccc(C(=O)N2CCC3(CCCN(Cc4ccncc4)C3)CC2)cc1`, the AC50 was 3.16 µM (active). As for `CCOC(=S)SCC(=O)O`, the activity, negative = inhibition was 4.25% [at 11.4 µM]. For the molecule `O=C(c1cccc(F)c1)N1CCC2(CCCN(c3cccc(-c4ccccc4)c3)C2)CC1`, the AC50 is 12.6 µM (active). Regarding `CC(C)[C@]1(Cl)CC[C@@H]2[C@]3(C)CCC[C@@](C)(C(=O)O)[C@H]3C[C@H](Cl)[C@@]2(Cl)[C@H]1Cl`, the “activity, negative = inhibition” value is -25.3% [at 11.4 µM]. Take `O=C1OC2CC3CC1CC(O)(C3)C2` (stereo not drawn): the “activity, negative = inhibition” value was -15.4%. Still for that read-out and setting: then `O=C(O)c1ccccc1C(=O)Nc1ccc(S(=O)(=O)Nc2nccs2)cc1`, with -19.3% [at 25.6 µM].

With `O=C1Nc2ccc(F)cc2C12Nc1ccccc1-c1nnc(SCc3ccccc3F)nc1O2` (stereo not drawn), the AC50 is 2 µM (active). Turning to `NS(=O)(=O)c1ccc(NCc2nc3ccccc3[nH]2)cc1`, the activity, negative = inhibition is 7.25% [at 11.4 µM]. Take `Cc1nc2cccc([N+](=O)[O-])c2n1CCCN(C)C`: the activity, negative = inhibition is -4.5% [at 11.4 µM].

As for `Cc1cccc(NC(=O)N(Cc2nc3ccccc3c(=O)[nH]2)C2CCCC2)c1`, the concentration at half-maximal activity (AC50) is 5.62 µM (active). On to `CC1CCN(C(NC(=O)c2ccco2)C(=O)c2ccccc2)CC1` (stereo not drawn), for which the AC50 was 2.51 µM (active).

Take `Cc1cccc[n+]1CC(=O)Nc1ccc([N+](=O)[O-])cc1Cl`: the “activity, negative = inhibition” value is 18%. With `O=C(CSCc1ccccc1)Nc1cccc(C(=O)Nc2ccccc2C(=O)O)c1`, the AC50 was 0.447 µM (active). `N#Cc1cccc(-c2nc3cnc(N4CCNCC4)nc3n(C3CC3)c2=O)c1`: the AC50 was 0.631 µM (active).

Consider `Cc1cc(C(F)F)n2nc(C(=O)Nc3sc4c(c3C#N)CCC(C)C4)nc2n1` (stereo not drawn), for which the “activity, negative = inhibition” value is -11.3%.

On to `COc1ncc2nc(-c3cn(C)c4ccccc34)c(=O)n(Cc3ccc(F)cc3)c2n1`, for which the “activity, negative = inhibition” value was 5.67%. On to `c1ccc(C(CCN2CC3CCC(CC3)C2)c2ccccc2)cc1`, for which the “activity, negative = inhibition” value is 8.36% [at 11.4 µM].

As for `COc1cc(/C=N\Nc2nc3ccccc3[nH]2)cc(OC)c1OC`, the AC50 was 15.8 µM (active). `CCc1cccc(NC(=O)CN(C)S(=O)(=O)c2cnc[nH]2)c1`: the AC50 was 0.631 µM (active). For `CCc1c(C)nc2ncnn2c1NCCc1ccc(OC)cc1`, the AC50 was 1.58 µM (active). Same read-out and setting: the value for `Cc1onc(-c2c(Cl)cccc2Cl)c1C(=O)Nc1ccc2c(c1)OCO2` was 1.41 µM (active). For the molecule `CC1=N[C@@](C)(COC(=O)[C@]2(C)N[C@](C)(CO)CO2)COC1=O`, the “activity, negative = inhibition” value was 11% [at 11.4 µM].

On to `O=S(=O)(c1cccc(-c2nnc(-c3ccc(Br)cc3)o2)c1)N1CCCCCC1`, for which the AC50 was 5.01 µM (active). Take `Cc1ccc(C(=O)/C=C2\NCC(C)NC2=O)cc1` (stereo not drawn): the “activity, negative = inhibition” value was -2.82%. `Cc1cc(Br)ccc1NC(=O)CCSc1ccccc1`: the AC50 is 8.91 µM (active). On the same count and under the same terms, then `Cc1ccc2nc(-c3cccnc3)oc2c1`, with 25.1 µM (active); and `O=[N+]([O-])c1ccccc1/C=N/n1c(COc2ccccc2)n[nH]c1=S`, with 3.55 µM (active).

Turning to `CCN1CCN(C(=O)CCc2nc3ccccc3c(=O)[nH]2)CC1`, the “activity, negative = inhibition” value was -18.2%. In the case of `CN(C)c1ncc2nc(-c3cc(F)cc(F)c3)c(=O)n(Cc3cccs3)c2n1`, the “activity, negative = inhibition” value is 0.26%. In the case of `CO[C@H]1C=CO[C@]2(C)Oc3c(C)c(O)c4c(O)c(c5c(c4c3C2=O)NC2(CCN(CC(C)C)CC2)N=5)=NC(=O)C(C)=CC=C[C@@H](C)[C@@H](O)[C@@H](C)[C@@H](O)[C@@H](C)[C@@H](OC(C)=O)[C@@H]1C`, the activity, negative = inhibition was 5.75% [at 25.6 µM].

With `O=C1c2ccccc2C(=O)N1CCCCN(C(=O)c1ccc([N+](=O)[O-])cc1)c1ccc(Cl)cc1`, the half-maximal activity concentration (AC50) is 1.78 µM (active). As to `CC(C)=CCC/C(C)=C/CO/N=C1/C[C@@H](O)[C@@H](O)[C@@H]2[C@H]3C(=O)N(c4ccc(F)cc4F)C(=O)[C@@H]3CC[C@H]12`, the activity, negative = inhibition is 18.9% [at 11.4 µM]. In the case of `O=C1[C@@H]2[C@H]3[C@H](O)[C@H](O)C/C(=N/OC[C@@H](O)COCc4ccco4)[C@H]3CC[C@H]2C(=O)N1c1ccc(F)cc1F`, the activity, negative = inhibition was -12.6% [at 11.4 µM]. For `O=C(O)[C@H]([C@H]1NCCS1)N1Cc2ccccc2C1`, the activity, negative = inhibition was 1.08% [at 11.4 µM]. Still for that read-out and setting: then `CC(C)c1cc(CN(C)C)c(O)c(C(C)(C)C)c1`, with 1.03% [at 11.4 µM]; and `O=C(/C=C\c1ccc(O)c(O)c1)O[C@@H](Cc1ccc(O)c(O)c1)C(=O)O`, with -21.8%. Take `O=C(O)CC1(CC(=O)O)Nc2ccccc2SC1=O`: the activity, negative = inhibition is -2.99% [at 11.4 µM]. Turning to `Cn1c2c(c(=O)n(C)c1=O)C(C(F)(F)F)(C(F)(F)F)N=C(c1ccc(Cl)cc1)N2`, the half-maximal activity concentration (AC50) is 2 µM (active). Consider `CS(=O)(=O)N1CCN(c2ccc([N+](=O)[O-])c(NCc3ccccc3)c2)CC1`, for which the AC50 is 12.6 µM (active).

As to `CC(=O)c1c(N=CN(C)C)nc(C)nc1-c1ccccc1`, the “activity, negative = inhibition” value was -16%.

On to `CCC(=O)O[C@H](CC(=O)O)C[N+](C)(C)C`, for which the “activity, negative = inhibition” value is -21.4%.
